PubChem BioAssay AID504329 (Southern Research Specialized Biocontainment Screening …, 2011)
The campaign covered roughly 340,000 compounds. About 1,000 (0.29%) were called active. A selection follows. Entries with a potency or affinity are not part of this list. A number with no mark means an inactive call. Rule as the data show it: inconclusive = inhibition above about 27% without an active follow-up result; inactive = below that.

assay: H1N1 influenza NS1A inhibitors, functional cell based assay (AID 504329); settings: percent inhibition, at 12.5 µM, active compounds read high

Row | Compound | inhibition [%]
1 | CC(=O)N1CCN(C(=O)COC(=O)CNC(=O)c2ccccc2C)CC1 | -1.13
2 | Cc1ccc(CNCC(O)(c2ccccc2)c2ccc(Cl)cc2)cc1 (stereo unspecified) | 6.37
3 | Cn1c(SCC(=O)N2CCCC2=O)nnc1-c1ccccc1F | 6.14
4 | COc1ccc(C(=O)c2ccc(N(C)C)cc2)c2ccccc12 | 11.2
5 | CCOC(=O)c1cccc(NC(=O)c2ccc(N(C)C)cc2)c1 | 5.77
6 | CCOC(=O)c1cc2c(C)n(-c3ccc(N(C)C)cc3)c(C)c2cc(C(=O)OCC)c1=O | -3.74
7 | C[n+]1c(-c2ccccc2)cc(-c2ccc(O)cc2)cc1-c1ccccc1 | -0.313
8 | CN(C)c1ccc(C=c2c3ccccc3n3c2c2ccccc2[n+]3C)cc1 | 21
9 | COc1cc(C=c2c3ccccc3n3c2cc(-c2ccccc2)[n+]3C)cc(OC)c1OC | 6.14
10 | CN(C)c1ccc(/C=C/c2nc3ccccc3c(=O)n2-c2ccc(C(=O)O)cc2)cc1 | -25.3
11 | CN(C)c1ccc(/C=C2\CCCc3c2nc2ccccc2c3C(=O)O)cc1 | 2.2
12 | COc1ccc(C)cc1NS(=O)(=O)c1ccc2c(c1)N(C)CCO2 | 3.31
13 | COC(=O)C1CN(C(=O)c2ccc(OC(F)F)cc2)c2ccccc2O1 (stereo unspecified) | 8.47
14 | CN(CC(=O)Nc1ccccc1Cl)CC(=O)N1CCc2ccccc21 | -8.6
15 | CCOc1ccc(CC(=O)Nc2nccs2)cc1OCC | -1.94
16 | C=CCNc1nc(N)c([N+](=O)[O-])c(Nc2cccc(Cl)c2)n1 | 3.17
17 | CC(C)=CC(=O)Nc1nnc(-c2ccccc2C)s1 | -8.76
18 | O=C(CNCc1ccc(Cl)cc1)N1CCc2ccccc2C1 | -2.57
19 | O=C(CNCc1cccc(Cl)c1)N1CCc2ccccc2C1 | -4.83
20 | COc1cc(/C=N/Nc2nc3ccccc3o2)cc(OC)c1O | 1.3
21 | CN(C)c1ccc(/C=N/Nc2nc3ccccc3o2)cc1 | -0.4
22 | Oc1ccccc1/C=N/Nc1nc2ccccc2o1 | 12
23 | C/C(=N\Nc1nc2ccccc2s1)c1cccs1 | -10
24 | CC(=NNc1nc2ccccc2s1)c1ccncn1 | 6.3

Row | Compound | inhibition [%]
25 | Cc1ccnc(Nc2nc3ccccc3o2)n1 | -3.68
26 | CCCN1CCC(N(C)CCc2ccc(OC)c(OC)c2)CC1 | -5.4
27 | CCOC(=O)C1=C(C)N(C[C@@H]2CC[C@@H](Cc3ccc(-c4ccccc4)cc3)O2)C(=O)NC1c1ccc(Cl)cc1 (stereo partly specified) | -4.34
28 | Cc1cccc(C)c1NC(=O)COC(=O)COc1ccc2c(C)cc(=O)oc2c1 | 10.5
29 | COc1ccccc1-n1nnnc1SCC(=O)NCC1CCCO1 (stereo unspecified) | -3.64
30 | Cc1cccc(NC(=S)N(CCCN2CCOCC2)Cc2cn(C)c3ccccc23)c1 | 4.41
31 | Cc1cc2c(cc1C)N(C(=O)CSC1=NCCS1)C(C)(C)c1ssc(=S)c1-2 | 14.7
32 | CC1(C)c2ssc(=S)c2-c2ccccc2N1C(=O)c1ccco1 | 2.72
33 | CCOc1ccc2c(c1)-c1c(ssc1=S)C(C)(C)N2C(=O)CSC1=NCCS1 | 20
34 | Cc1ccc2c(c1)-c1c(ssc1=S)C(C)(C)N2C(=O)CN1C(=O)c2ccccc2C1=O | 28.5
35 | CCOC(=O)c1c(NC(=O)c2ccc(N3C(=O)[C@@H]4[C@H](C3=O)[C@H]3C=C[C@@H]4C3)cc2)sc2c1CCCC2 | -7.09
36 | CC(C)C(=O)Nc1ccc(NC(=S)NC(=O)c2ccccc2F)cc1 | 1.28
37 | O=S(=O)(NCCc1cn2ccccc2n1)c1ccc2c(c1)CCCC2 | 25.4
38 | S=C(CN1CCCC1=S)NCCc1ccccc1 | -5.27
39 | Cc1[nH]c2ccccc2c1CCNS(=O)(=O)c1ccc(S(N)(=O)=O)cc1 | 23.3
40 | CN(Cc1ccc(Cl)c(Cl)c1)C(=O)c1ccccc1SCC(=O)N1CCCC1 | -4.06
41 | CN(C)Cc1c(C(=O)N/N=C/c2ccncc2)nnn1-c1nonc1N | 6.41
42 | Cc1ccc(S(=O)(=O)N2[C@@H](c3cccc(C)c3)C(C(=O)O)=C[C@H]2CC2CCCC2)cc1 | 8.82
43 | Cc1ccc(-n2nnnc2SCC(=O)Nc2ccccc2N2CCCCC2)cc1C | -1.34
44 | Cc1cc(C)nc(NC(N)=NCCc2ccccc2)n1 | -1.52
45 | CCCCSCCCNC(=O)C1CCC(CNS(=O)(=O)c2ccccc2)CC1 (stereo unspecified) | -20
46 | COc1ccc(NC2c3ccccc3C(=O)N2Cc2ccc3c(c2)OCO3)cc1 (stereo unspecified) | 5.36
47 | COc1cc(NC2c3ccccc3C(=O)N2Cc2ccc3c(c2)OCO3)cc(OC)c1 (stereo unspecified) | -1.58
48 | O=C(NCCN1CCCCC1)Nc1ccc(Br)cc1 | -24.7

Row | Compound | inhibition [%]
49 | O=[N+]([O-])c1cc(F)c(N2CCCCC2)cc1N1CCOCC1 | 10.6
50 | N#Cc1cc(N2CCCCC2)c([N+](=O)[O-])cc1C#N | 9.08
51 | O=C(CSc1n[nH]c(=O)[nH]c1=O)Nc1ccccc1C(=O)c1ccccc1 | -9.72
52 | CCCCC(=O)Nc1ccc(F)c(Cl)c1 | 0.54
53 | Cc1cccc(C)c1NC(=O)CCCCCC1NC(=O)NC1C (stereo unspecified) | 24.2
54 | Cc1ccc(NC(=O)CCC(=O)Nc2ccc(C)cc2)cc1 | 4.02
55 | COC(=O)CCCCC1SCC2NC(=O)NC21 (stereo unspecified) | 1.31
56 | CCC(=O)Nc1ccc(F)c(Cl)c1 | -2.47
57 | CCc1cccc(NC(=O)CCSCCC(=O)Nc2cccc(CC)c2)c1 | 14.8
58 | O=C(O)CCCCC1SCC2NC(=O)NC21 (stereo unspecified) | 22.1
59 | CCc1cccc(NC(=O)CCCN2C(=O)NC(C)(C)C2=O)c1 | -6.41
60 | COc1ccc(C(C(=O)NC2CCCC2)N(CCN(C)C)C(=O)c2snc(C(N)=O)c2N)cc1 (stereo unspecified) | -6.89
61 | O=C(Cc1ncc(C(F)(F)F)cc1Cl)NC1CC1 | -2.28
62 | O=C(Cc1cccc(C(F)(F)F)c1)N1CCN(CC(=O)N2CCCC2)CC1 | -1.65
63 | CCCNC(=O)CN(c1cccc(F)c1)S(C)(=O)=O | -3.24
64 | COC(CNC(=O)CN1CCN(Cc2ccccc2F)C1=O)OC | -6.42
65 | COc1ccc(NC(=O)CN2CCN(CC(=O)Nc3ccc(F)cc3)CC2)c(OC)c1 | -6.91
66 | O=C(COC(=O)c1ccc(O)cc1)NCC1COc2ccccc2O1 (stereo unspecified) | -6.24
67 | Cc1nn(CC(=O)NC(=O)c2ccccc2)c(C)c1[N+](=O)[O-] | -12.3
68 | COc1ccc(CC(=O)OC2CCCN(C)C2)cc1 (stereo unspecified) | 2.07
69 | CC1NC(=O)NC1CCCCC(=O)O (stereo unspecified) | 8.09
70 | Cc1c(F)cccc1NC(=O)CSCC(=O)Nc1ccccc1 | -20.1
71 | CCCCCC1NC(=O)NC1CCCCCC(=O)O (stereo unspecified) | 0.19
72 | Cc1c(F)cccc1NC(=O)CCC(=O)O | 22.1

Row | Compound | inhibition [%]
73 | O=C(CCCCC(=O)Nc1ccc(F)cc1)Nc1ccc(F)cc1 | -8.93
74 | O=C(CCCCCN1C(=O)c2ccccc2C1=O)Nc1ccc(F)cc1 | 15.1
75 | COc1ccc(NC(=S)NCCc2ccc(S(N)(=O)=O)cc2)c(OC)c1 | 0.63
76 | Cc1ccc(C)c(OCCn2cc(/C=C(\C#N)C(=O)NCC3CCCO3)c3ccccc32)c1 (stereo unspecified) | 5.75
77 | O=C(COC(=O)Cc1ccc(Cl)cc1)Nc1ccc(OC(F)F)cc1 | -4.03
78 | COc1cc(CN2C(=S)NC(C)(C)CC2(C)O)cc(OC)c1 (stereo unspecified) | -3.29
79 | Cc1cc(C)n(Cc2ccc(C(=O)Nc3cccc(Br)c3)o2)n1 | 26.6
80 | O=C(N/N=C/c1coc2ccccc2c1=O)c1cc(Br)c(O)c(Br)c1 | -7.78
81 | O=C1C(Cc2ccc(O)cc2)NC(=S)N1c1ccccc1 (stereo unspecified) | 2.29
82 | O=C(N/N=C/C1C(c2ccccc2)C1(Cl)Cl)c1cccc(Br)c1 (stereo unspecified) | -5.72
83 | O=C(C[n+]1ccc(C(=O)N/N=C/c2ccc(O)cc2)cc1)c1ccccc1 | 2.67
84 | C=CCN1C(=O)/C(=C\c2ccc(C)cc2)N=C1SCC(=O)NCCC | -5.98
85 | C/C(=N\NC(=O)c1ccn(C)n1)c1cccc(NC(=O)c2ccncc2)c1 | 10.3
86 | COC(=O)C1=C(O)CSC1=Nc1ccc(C)cc1 | -6.3
87 | CCc1nn2cc(C(=O)c3ccccc3O)cnc2c1-c1ccc(F)cc1 | 14.5
88 | O=[N+]([O-])c1ccc(/C=C/c2ccc3cccc(O)c3n2)cc1 | -0.58
89 | O/N=C/c1ccc2cccc(O)c2n1 | 1.88
90 | CCOc1ccc(OCCC(=O)NNC(=O)c2ccccc2Cl)cc1 | -2.63
91 | CCN(CC)CCNC(=O)c1cc(Sc2nnc(C)s2)nc2ccccc12 | -9.1
92 | COc1cc2[nH]c(=O)n(Cc3ccc(C(=O)NCCCN4CCC(C)CC4)cc3)c(=O)c2cc1OC | 4.01
93 | COc1ccc(N(CC(=O)NCc2ccc(Cl)cc2)S(=O)(=O)c2c(C)noc2C)cc1 | 6.25
94 | OC(CNCC(c1ccc(Cl)cc1Cl)c1c[nH]c2ccccc12)c1ccccc1 (stereo unspecified) | 5.5
95 | NCC(c1ccc(Cl)cc1Cl)c1c[nH]c2ccccc12 (stereo unspecified) | 7.89
96 | CC[C@]12C(=O)N(C)C[C@H]([C@@H]3C(=O)N(Cc4ccccc4)C(=O)[C@@H]31)N2C(=O)c1ccc(Br)cc1 | 1.57
